In all, about 24,000 compounds went through this assay and fewer than 10 were called active. About 9% were inconclusive and are not listed.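 How the source made its calls: active means fluorescent ligand binding to cells raised by more than 40% of the manganese-induced maximum; inconclusive means compound's own fluorescence above 85% of the ligand control signal; inactive means the rest.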 Not all results are given here.
These compounds were tested against Integrin alpha-4 (Homo sapiens) (UniProt P13612) (assay: increased LDV-FITC ligand binding on VLA-4 – Jurkat cells, flow cytometry, primary screen (AID 528;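 further: 0% = ligand binding without compound and 100% = manganese-stimulated maximal binding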)). Details: stronger effect = higher value, screened at 10 µM (by protocol).
Integrin alpha-4 (Homo sapiens), sequence (P13612 whole entry, looked up): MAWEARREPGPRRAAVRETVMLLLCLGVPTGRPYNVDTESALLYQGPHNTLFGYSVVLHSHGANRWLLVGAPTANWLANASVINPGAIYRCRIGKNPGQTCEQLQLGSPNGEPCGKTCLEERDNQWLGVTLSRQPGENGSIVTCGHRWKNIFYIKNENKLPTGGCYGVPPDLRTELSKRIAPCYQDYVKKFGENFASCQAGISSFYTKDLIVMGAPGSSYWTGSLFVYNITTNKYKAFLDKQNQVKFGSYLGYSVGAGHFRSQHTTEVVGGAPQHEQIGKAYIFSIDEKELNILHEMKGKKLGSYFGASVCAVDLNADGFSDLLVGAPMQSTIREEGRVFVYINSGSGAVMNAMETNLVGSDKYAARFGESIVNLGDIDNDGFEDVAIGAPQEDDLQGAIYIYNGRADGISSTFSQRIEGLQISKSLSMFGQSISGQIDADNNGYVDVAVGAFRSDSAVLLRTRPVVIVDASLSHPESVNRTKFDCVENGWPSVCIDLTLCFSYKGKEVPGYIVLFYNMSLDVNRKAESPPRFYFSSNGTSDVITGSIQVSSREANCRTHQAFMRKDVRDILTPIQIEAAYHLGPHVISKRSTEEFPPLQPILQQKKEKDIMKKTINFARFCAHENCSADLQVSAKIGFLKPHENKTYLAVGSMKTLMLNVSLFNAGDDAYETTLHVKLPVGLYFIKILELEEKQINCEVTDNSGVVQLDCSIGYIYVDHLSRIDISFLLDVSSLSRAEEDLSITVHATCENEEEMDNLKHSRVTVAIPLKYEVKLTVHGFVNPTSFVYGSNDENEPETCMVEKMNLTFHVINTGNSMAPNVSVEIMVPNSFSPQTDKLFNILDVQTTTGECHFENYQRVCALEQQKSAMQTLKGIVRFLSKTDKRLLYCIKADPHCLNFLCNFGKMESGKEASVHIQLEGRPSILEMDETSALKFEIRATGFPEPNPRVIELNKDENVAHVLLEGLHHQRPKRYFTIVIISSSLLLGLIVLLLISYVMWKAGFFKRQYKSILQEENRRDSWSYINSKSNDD

activation, inactive:
Cc1ccccc1S(=O)(=O)Cc1ccc(C(=O)NCCN2CCCCC2C)o1 (stereo not drawn) -1%, Nc1c(C(=O)NCc2ccccc2)nnn1Cc1cccc(Cl)c1 -4%, CCCCCOC(=O)C1=C(C)Nc2nnnn2C1c1ccc(OC)c(OC)c1OC (stereo not drawn) -4%, CCC(=O)N1c2ccc(S(=O)(=O)CCC(=O)N3CCN(c4ccccc4)CC3)cc2CC1C (stereo not drawn) -5%, COc1ccc(OC)c(CNC(=O)CCc2nc(-c3cccs3)no2)c1 2%, Cc1ccccc1NC(=O)c1ccccc1 -14.5%, CCOC(=O)N1CCC(NC(=O)CCc2cn(C)c3ccccc23)CC1 8%, COc1cc2[nH]c(=S)n(Cc3ccc(C)o3)c(=O)c2cc1OC 0%, CCOC(=O)CNC(=O)CN1C(=O)CCSc2ccccc21 6%, CCOC(=O)c1ccc(CS(=O)c2ccc(Cl)cc2)o1 (stereo not drawn) 4%, COC(=O)C1=C(C)OC(N)=C(C#N)C1c1cc(OC)ccc1OC (stereo not drawn) -3%, Cc1ccc(NC(=O)C2CC(c3ccc(F)cc3)=NO2)cc1 (stereo not drawn) 3%, CCc1c(C)c2c(C)[nH]nc2oc1=O -1%, CC12COC3(C(=O)Nc4ccc(Cl)cn4)CC1CCC32C (stereo not drawn) 5%, Cc1ccc(S(=O)(=O)NCC(=O)N(CC(=O)NC2CCCCC2)Cc2ccco2)cc1 2%, O=C1Nc2c(Br)cc(Br)cc2C1(O)N1CCOCC1 (stereo not drawn) 9%, CCOC(=O)N1CCN(C(=O)C2CC(c3ccc(F)cc3)=NO2)CC1 (stereo not drawn) 6%, Clc1ccc(Cc2nn3c(-c4ccncc4)nnc3s2)cc1 2%, CCOCCc1c(O)nc(SCC(=O)NCc2ccco2)[nH]c1=O -1%, COc1cccc(C(=O)Nc2c3c(nn2-c2cccc(C)c2C)CS(=O)(=O)C3)c1OC -3%, COc1ccc2oc(=O)c(C(=O)N3CCN(c4ccccc4F)CC3)cc2c1 3.5%, CCOc1ccccc1NC(=O)C1CCN(S(=O)(=O)c2c(C)nn(C)c2C)CC1 2%, COc1ccc(CCNC(=O)CCCCn2c(=O)[nH]c3ccccc3c2=O)cc1OC 4%, C#CC(C)(C)NC(=O)CSc1nc2c(c(=O)n(C)c(=O)n2C)n1CCCC 8%, CCCS(=O)(=O)N1CCCC(C(=O)N2CCN(c3ccccc3)CC2)C1 (stereo not drawn) 0%, CCOC(=O)C1CCCN(C(=O)C2CCN(c3nnc(-n4cccc4)s3)CC2)C1 (stereo not drawn) -1%, CCOC(=O)N1CCC(Nc2c(NCCCN3CCN(c4ccc(OC)cc4)CC3)c(=O)c2=O)CC1 -4%, COC(=O)c1ccc(NC(=O)CSc2nnc(Cc3cccn3C)n2-c2ccc(F)cc2)cc1 -4%, Cc1noc(C)c1S(=O)(=O)N(CC(=O)Nc1ccc2c(c1)OCCO2)c1ccc(C(C)C)cc1 -8%, Cn1c(C(=O)N2CCC(C(N)=O)CC2)cc2c(=O)n(C)c3ccccc3c21 -1%, O=C(Nc1ccccc1C(=O)N1CCOCC1)C1CCC(=O)N1C1CCCC1 (stereo not drawn) 8%, CN1CCN(S(=O)(=O)c2ccc3[nH]cc(C(=O)O)c(=O)c3c2)CC1 2%, Cc1ccnc(N2C(=O)c3ccccc3C2Nc2ccc3c(c2)OCCO3)c1 (stereo not drawn) -5%, COCCCNC(=O)c1ccc(CNS(=O)(=O)c2ccc(NC(C)=O)cc2)cc1 -3.5%, Cc1nc(N2CCN(c3ncccn3)CC2)c2oc3ccccc3c2n1 -3.5%, CC(C)OCCCNC(=O)C1CC(=O)N(C2CCCCCCC2)C1 (stereo not drawn) -1%, Cc1ccc(S(=O)(=O)N2CCCC2CO)cc1 (stereo not drawn) 5%, COc1ccc(C(=O)NC(=O)CSc2nnc(-c3ccco3)n2-c2ccccc2)cc1 1.3%, Cc1ccccc1CN1CCN(C(=O)c2cccc(F)c2)CC1 4%, CC1CCN(Cc2nc3c(c(=O)n(C)c(=O)n3C)n2Cc2cccc3ccccc23)CC1 2%, CCOc1nc(OCC)nc(-n2cc(-c3ccccc3)nn2)n1 2%, FC(F)Oc1ccccc1C1CC(c2ccc(Br)s2)Nc2ncnn21 (stereo not drawn) 3%, Cc1cc(Nc2cccc(F)c2)n2ncnc2n1 -0.5%, O=C(c1ccco1)N1CCN(C(=O)c2ccc(COc3ccc(F)cc3)o2)CC1 0%, Cn1c(CNC(=O)C(C)(C)C)nc2ccccc21 -3%, Cc1cc(NS(=O)(=O)c2ccccc2)no1 5.5%, CCOC(=O)c1cn(CC(=O)Nc2ccc(C(C)C)cc2)nn1 -2%, Cc1cccc(C)c1NC(=O)N1CC=C(n2c(=O)[nH]c3ccccc32)CC1 0%, Cc1ccc(S(=O)(=O)n2nc(OC(=O)C(C)(C)C)cc2N)cc1 4%, CCOC(=O)c1c(C)c(C(=O)NCCc2ccc(S(N)(=O)=O)cc2)c(C)n1CC 16%, O=C(O)C1C2C=CC(C2)C1C(=O)N1CCN(CCO)CC1 (stereo not drawn) -2%, Cc1cnc(C(=O)OCC(=O)Nc2ccc(Cl)cc2Cl)cn1 3%, CCOC(=O)Cn1c(CN(Cc2ccccc2)Cc2ccccc2)nc2c1c(=O)[nH]c(=O)n2C -5%, O=S(=O)(O)CCN1CCOCC1 -6%, O=C(NC1CCCCC1)C1CCCN(S(=O)(=O)c2cccs2)C1 (stereo not drawn) -10.5%, COc1ccc(C(=O)NCc2cn3ccccc3n2)cc1 -2%, Cc1ccccc1NC(=O)Cc1nnc(SCC(=O)N2CCN(c3ccccc3)CC2)n1C 0.5%, CC(C)CCNC(=O)CCNS(=O)(=O)c1ccc(Cl)cc1 -2.7%, COc1ccccc1-c1c(C)nn2c(C)c(C(C)=O)cnc12 -2%, COc1cccc(OCC(O)CN2CCN(CCO)CC2)c1 (stereo not drawn) 3.3%, CCCC(=O)Nc1cccc(-c2cn3ccsc3n2)c1 3%, Cc1noc(C)c1S(=O)(=O)NCCc1ccc(S(N)(=O)=O)cc1 3%, CC(=O)N(CC1CCCO1)C1(C(=O)NC2CCCC2)CCCCC1 (stereo not drawn) 0%
